Screening data as filed in PubChem.
This is one part of a sample in which hits are shown more often than they occur.
Shiga toxin inh: inhibitors of Shiga toxin in Vero cells. Vero cells, Shiga toxin protein synthesis inhibition reporter. inhibition, % at 38.7 µM. actives 9.2% (n = 290,000); in the data active = inhibition mostly above about 28%, no sharp cut-off; inactive = mostly below about 43%; note: 0% is about no effect
MARV entry inh: blocks Marburg virus binding to or entry into cells. actives 1.8% (n = 300,000). Marburg virus pseudotyped entry inhibition, cell reporter. AID 540276. Potency, µM (top dose mostly 37.8 µM), without a hit: at the highest dose activity change, negative = inhibition, most hits filed as inhibitors; calls by dose curve; tested in HEK293 cells; note: potency is the fitted concentration of half-maximal effect; % is set by controls: 0 for no effect and ±100 for the full control effect
AMA1 RON2 block: disrupts binding of P. falciparum AMA1 to RON2; Potency, µM (top dose mostly 58.2 µM), without a hit: at the highest dose activity change, negative = inhibition, most hits filed as inhibitors; actives 0.2% (n = 360,000); AlphaScreen AMA1-biotinylated RON2 peptide binding; active = well fitted inhibition curve with a large enough effect; inconclusive = small, poorly fitted or top-dose-only effect; inactive = no such curve, though single readings can be large or run the other way;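 note: potency is the fitted concentration of half-maximal effect; 0% = vehicle wells and -100% = peptide control; nearly all actives have a fitted effect of over 45% in size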
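AMA1 (3D7) with his tag at 25 nM final met compounds first, then biotinylated RON2 peptide at 25 nM; detection used donor plus acceptor beads, 10 µg/mL apiece, read by AlphaScreen after 30 min at room temperature.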
LASV entry inh: inhibitors of Lassa virus binding or cell entry; Potency, µM (highest dose often 37.9 µM), for the others: at the top dose activity change, negative = inhibition, usual class: inhibitors; actives 1.2% (n = 300,000); Lassa virus pseudotype entry inhibition, cell reporter; calls by dose curve; tested in HEK293 cells; note: potency is the fitted concentration of half-maximal effect; % is set by controls: 0 for no effect and ±100 for the full control effect; nearly all actives have a fitted effect of over 50% in size
Cycloheximide cs: counter-screen for Shiga toxin inhibitors: cycloheximide protein synthesis inhibition. cell reporter, cycloheximide protein synthesis inhibition counterscreen. AID 2314. actives 12% (n = 300,000). max response, %; in the data active = max response mostly above about 13%, no sharp cut-off; inactive = mostly below about 14%; note: read at 38.3 µM for the half of the compounds with a filed dose; 0% is about no effect
* marks the source's active call; other numbers are inactive results; ? = inconclusive; / = no result shown; [ ] = another dose, or the depositor's remark.

SMILES | Shiga toxin inh | MARV entry inh | AMA1 RON2 block | LASV entry inh | Cycloheximide cs
Cc1sc2nc(SCc3nc(-c4ccccc4)no3)n(-c3ccccc3)c(=O)c2c1C | 3 | 3% | 10% | -4% | 0
COc1cc(OC)cc(C(=O)Nc2ccc3nc4c(c(Nc5ccc(OC)c(OC)c5)c3c2)CCCC4)c1 | / | 2.5µM* | / | ? | /
CC(C)CNC(=O)c1ccc2c(c1)C(=O)N(Cc1ccco1)C2=O | / | 3% | 0% | 15% | 2
CC(=O)Nc1ccc(C2=NNC(=NCC3CCCO3)SC2)cc1 (stereo unspecified) | 60 | -4% | 59% | 10% | -1
Cc1ccc(OCC(=O)NCc2ccccn2)c(Br)c1 | 78* | 13% | -19% | ? | 31*
CCC(C(=O)Nc1cccc(S(=O)(=O)N(C)c2ccccc2)c1)c1ccccc1 (stereo unspecified) | / | ? | 6% | 11µM* | /
CCNc1oc(COc2cccc(C)c2)nc1C#N | 48 | ? | -9% | 12% | 23*
Cc1sc2ncnc(N/N=C/c3ccccc3O)c2c1C | 34* | 3.2µM* | 2% | 10µM* | 36*
CCNc1nc(NCC)nc(SCCOc2ccc(C)cc2)n1 | -13 | 16µM* | -1% | ? | -4
CC(C)(C)c1ccc(O[C@@H]2[C@H](O)CO[C@H]2C=CC#Cc2ccccc2)cc1 | / | -16%[14.2 µM] | / | / | /
COc1ccc(N(CC(=O)NCCSCc2ccco2)S(=O)(=O)c2ccccc2)cc1Cl | 9 | ? | -5% | ? | -2
CCOc1c(OC(C)=O)ccc(/C=C/c2ccc3cccc(OC)c3n2)c1[N+](=O)[O-] | 36* | 4% | -29% | ? | 40*
Cc1oc(/N=C/c2ccccc2O)c(C#N)c1C | -13 | 1% | 9% | 15%[14.3 µM] | 7
COc1ccc(S(=O)(=O)NCc2cccn2Cc2cc(C)ccc2C)cc1OC | / | / | / | -19%[46.1 µM] | /
O=C(CCc1nnc(Cc2cccc(C(F)(F)F)c2)o1)NCC(F)(F)F | 16 | 4%[46.1 µM] | 15% | 27% | 1
C[C@H](C[C@H](N)C(=O)O)C(=O)O | -5 | / | / | / | -5
S=C(Nc1ccccc1Cl)N1CCC(c2ccccc2)C1 (stereo unspecified) | 131* | 20%[46.1 µM] | -6% | 1% | 44*
CCS(=O)(=O)N1CCCc2cc(C(=O)Nc3cc([N+](=O)[O-])ccc3C)ccc21 | / | -9%[46.1 µM] | / | -10%[46.1 µM] | /
CN(C)CCNC(=O)c1cc2cc(Br)ccc2oc1=O | 1 | 10% | 2% | -24% | 7
CCCCC(=O)Nc1nc2ccc3nc(C)sc3c2s1 | 16 | / | 14% | / | 9
Cc1ccsc1/C=N/Nc1ccc(F)cc1F | 91* | ? | -23% | 17%[46.1 µM] | 44*
O=C(COC(=O)c1ccccc1C(=O)c1ccccc1)Nc1cccc([N+](=O)[O-])c1 | 30* | -1% | -5% | ? | 19*
CCCC(=O)Nc1nc(C(=O)OCC)cs1 | 32 | 14% | -2% | 3% | 18*
COCC(=O)Nc1nc(-c2ccccc2)ns1 | 41 | 19% | -5% | -5% | 35*
CCCCCc1c(-c2ccc(OC)cc2)ncn1CCc1ccccc1OC | / | / | -28% | / | /
SMILES | Shiga toxin inh | MARV entry inh | AMA1 RON2 block | LASV entry inh | Cycloheximide cs
CCSc1nnc(NC(=O)[C@@H](NC(=O)c2ccccc2F)C(C)C)s1 | 12 | 10%[46.1 µM] | 8% | 0% | 8
C/C(=N\Nc1nc(N)cc(Cl)n1)c1cccc(N)c1 | 39* | ? | 36% | 5% | 52*
O=C(NCCc1c[nH]c2ccccc12)c1ccc(Cl)cc1 | 127* | / | -5% | / | 48*
COc1ccc(-c2nc3c4ccccc4n(CC(=O)N4CCN(c5ccccc5F)CC4)c(=O)n3n2)cc1 | / | / | / | -2%[46.1 µM] | /
CC(=O)Nc1ccc(-c2nnc(SCc3ccc(C)cc3)n2C)cc1 | -5 | ? | 3% | ? | -5
CCOC(=O)c1sc(NC(=O)C2CC(=O)N(c3ccccc3OC)C2)nc1C (stereo unspecified) | / | / | 3% | / | /
Cc1ccc(-n2nc(C(=O)Nc3ccc(C)c(F)c3)c3c4ccccc4n(C)c3c2=O)cc1 | / | 0%[46.1 µM] | / | 23%[46.1 µM] | /
O=C1C(=O)N(c2ccccn2)C(c2cccc([N+](=O)[O-])c2)/C1=C(/O)c1ccc(Br)cc1 (stereo unspecified) | / | / | -9% | / | -2
COC(=O)C1CCN(C(=O)Cc2ccc(OC)c(OC)c2)CC1 | -2 | ? | 0% | 0% | 6
O=c1[nH]c2ccccc2c2nc3ccccn3c12 | 51* | -2% | 9% | 9% | 40*
O=C(CSc1nc2ccccc2c(=O)n1-c1ccccc1Cl)NCC1CCCO1 (stereo unspecified) | / | / | 2% | / | /
COc1ccc(CN=C2Nc3ccccc3CS2)cc1 | 60 | ? | -7% | ? | 30*
N#Cc1cc2c(nc1SCC(=O)N1CCCCC1)CCCCC2 | 100* | 0%[46.1 µM] | 2% | 10% | 61*
O=C(Nc1nnc(Cc2ccccc2)s1)c1ccco1 | 62 | 18% | 8% | ? | 18
CCOC(=O)c1[nH]c2ccccc2c1NC(=O)C(C)(C)C | -1 | / | -3% | / | -1
CC(C)OCC(O)CS(=O)Cc1ccccc1 (stereo unspecified) | -2 | -2% | 4% | -6% | -1
Cc1cc(C)c(NC(=O)CN2c3ccccc3S(=O)(=O)c3ccccc32)c(C)c1 | / | / | / | 0%[46.1 µM] | /
Cc1[nH]c2ccccc2c1/C=N/Nc1nncn1N | 112* | ? | 18% | / | 55*
CCCC(=O)Nc1nc2ccc3nc(C)sc3c2s1 | 95* | -18% | -10% | 16% | 40*
O=S(=O)(Nc1cc(S(=O)(=O)N2CCOCC2)ccc1N1CCOCC1)c1ccc2c(c1)OCCO2 | 11 | / | -10% | / | 16*
OC(COc1ccc(Cl)cc1Cl)Cn1ccnc1 (stereo unspecified) | 17 | ? | 12% | 9% | 13*
O=C(OCC#CCSc1nnc(-c2ccc(Br)cc2)o1)c1ccco1 | 47* | -7% | 20% | 9% | 19*
O=C(Nc1ccccn1)c1ccc(S(=O)(=O)N2CCCCCC2)cc1 | / | ? | -8% | 3% | /
Cc1cc(=O)cc(C)n1-c1ccc(Cl)cc1 | -24 | 13% | -3% | 20% | -2
COc1ccc(N2CC(C(=O)NCc3ccco3)CC2=O)cc1 (stereo unspecified) | 13 | 0%[46.1 µM] | 1% | -9%[46.1 µM] | 4
CN(c1ccccc1)S(=O)(=O)c1cccc(NC(=O)CSc2nnc(N)s2)c1 | -9 | 18µM* | 23% | ? | 1
N#Cc1cnn2c(-c3ccc(Cl)cc3Cl)ccnc12 | -14 | ? | 1% | -19% | -6
Cc1nc2c(C(=O)N3CCCCC3)cnn2c(C)c1Cc1ccccc1F | 157* | -3% | -2% | -8% | 71*
O=C(NCC(=O)N1CCCCCCC1)c1ccc(Cl)cc1 | / | / | -3% | / | /
